Source: PubChem
A selection: hits, their analogues and other compounds. The true share with any hit is near 19%.
TDP1 cell CPT = qHTS for Inhibitors of human tyrosyl-DNA phosphodiesterase 1 (TDP1): qHTS in cells in presence of CPT | chicken DT40 Tdp1-/-;hTDP1 cells + 20 nM CPT, ATP luminescence, 48 h | Potency, µM (top dose mostly 46.2 µM), hits mostly inhibitors | hit rate 12% among 420,000 | AID 686979, 2013; note: nearly all actives have a fitted effect of over 55% in size
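Chicken DT40 Tdp1-/- cells complemented with human TDP1, 400 cells/well, exposed to compounds plus 20 nM camptothecin for at least 48 h at 37 C; viability read as ATP content by CellTiter-Glo luminescence.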
Giardia killer = Small Molecules that selectively kill Giardia lamblia: qHTS; Giardia lamblia trophozoite viability; hit rate 0.15% among 340,000; activity change, % at 7.66 µM, hits read low; in the data active = activity change below about -80%; inconclusive = between about -30% and that limit;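 note: parasites exposed to compound for two days anaerobically before the ATP read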
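Viability, read as ATP luminescence: trophozoites at 100 cells/well, compound added, 48 hrs anaerobic at 37 deg C, then 15-30 min room-temperature development before reading.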
IL1B secr inh = qHTS for Inhibitors of Inflammasome Signaling: IL-1-beta AlphaLISA Primary Screen. THP-1 LPS/ATP IL-1B secretion, AlphaLISA, 16 h; hits give low values. activity change, % at 57.5 µM. hit rate 4.7% among 360,000. AID 743279, 2014; in the data active = activity change below about -50%; inconclusive = mostly about -30% to -49%
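THP-1 cells pretreated 1 hr with compounds (up to 57.5 uM final), then stimulated with LPS (250 ng/mL final) plus ATP (1.25 mM final); secreted IL-1B measured by AlphaLISA after 16 hr, decreased signal indicating inhibition.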
ELG1 DNA repair = qHTS screen for small molecules that inhibit ELG1-dependent DNA repair in human embryonic kidney (HEK293T) cells expressing luciferase-tagged ELG1. HEK293T ELG1-luciferase reporter, luminescence, 16 h; DNA damage induced by 5-fluorouridine. Potency, µM (titrated, usually from 46.1 µM), actives largely listed as inhibitors. hit rate 2.3% among 330,000. AID 504467, 2011; note: nearly all actives have a fitted effect of over 55% in size
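Overnight (16 hr) co-exposure of 2,000 cells/well to 5-fluorouridine and compound at 37 °C preceded detection. Luciferase was quantified via ONE-Glo luminescence; loss of signal denotes inhibition.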
TDP1 block = qHTS Assay for Inhibitors of Tyrosyl-DNA Phosphodiesterase (TDP1). Tyrosyl-DNA phosphodiesterase 1 (Homo sapiens), Q9NUW8. recombinant TDP1, AlphaScreen DNA substrate cleavage. Potency, µM (highest dose often 130 µM), hits mostly inhibitors. hit rate 0.28% among 350,000; note: nearly all actives have a fitted effect of over 40% in size
Target sequence (Q9NUW8 whole entry, looked up): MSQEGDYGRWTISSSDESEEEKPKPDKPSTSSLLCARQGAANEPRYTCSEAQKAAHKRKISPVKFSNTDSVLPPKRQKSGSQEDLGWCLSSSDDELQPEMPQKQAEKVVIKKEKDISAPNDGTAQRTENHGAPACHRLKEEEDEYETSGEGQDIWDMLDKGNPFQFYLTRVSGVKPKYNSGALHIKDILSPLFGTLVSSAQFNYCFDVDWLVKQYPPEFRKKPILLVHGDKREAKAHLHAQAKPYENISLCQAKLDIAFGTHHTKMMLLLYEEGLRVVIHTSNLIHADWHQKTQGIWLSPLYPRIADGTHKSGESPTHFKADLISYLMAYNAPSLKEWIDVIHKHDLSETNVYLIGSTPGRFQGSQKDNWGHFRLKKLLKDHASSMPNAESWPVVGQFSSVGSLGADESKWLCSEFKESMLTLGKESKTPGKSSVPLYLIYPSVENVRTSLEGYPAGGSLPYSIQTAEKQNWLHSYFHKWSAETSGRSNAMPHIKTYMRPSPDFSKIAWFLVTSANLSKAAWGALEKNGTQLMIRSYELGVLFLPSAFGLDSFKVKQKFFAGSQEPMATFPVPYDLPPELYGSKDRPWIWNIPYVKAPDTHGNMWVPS
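Compounds were preincubated with Tdp1 (1 nM final) for 15 min at room temperature before substrate (15 nM final) started a 5 min reaction; beads (10 ug/ml final) were then added for 10 min before AlphaScreen detection.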
DT40 TDP1 no CPT = qHTS for Inhibitors of human tyrosyl-DNA phosphodiesterase 1 (TDP1): qHTS in cells in absence of CPT; DT40 Tdp1-/- hTDP1 cells, no CPT, ATP luminescence, 48 h; Potency, µM (doses to about 46.2 µM), hits mostly inhibitors; hit rate 15% among 420,000; AID 686978, 2013; note: nearly all actives have a fitted effect of over 55% in size
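Compound effects on proliferation are scored in DT40 Tdp1-/-;hTDP1 cells in the absence of CPT. ATP levels (CellTiter-Glo luminescence) are recorded after a ≥48 hr, 37 °C incubation.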
A number is an active result; i = inactive; ? = inconclusive; nt = no result shown; [ ] = remark or other dose. Unless noted, calls come from the whole dose curve; as a rule, active = well fitted curve in the direction sought with a large enough effect; inconclusive = small, poorly fitted or top-dose-only effect, or another doubt; inactive = no such curve, though single readings can be large; an effect the other way counts as inactive or inconclusive.

SMILES | TDP1 cell CPT | Giardia killer | IL1B secr inh | ELG1 DNA repair | TDP1 block | DT40 TDP1 no CPT
CCN(CC)C(=O)c1cccc(NC(=O)C2CCN(C(=O)c3cccs3)CC2)c1 | i | i | i | i | i | ?
Cn1c(=O)cnc2cnc(OCc3ccccc3)nc21 | i | nt | nt | nt | nt | i
COc1cccc(Nc2nc(-c3sc(N)nc3C)cs2)c1 | 23µM | i | i | ? | i | ?
CC1CCC(N2CC(=O)N(C3CCCC3)C(c3ccc(Cl)cc3)C2=O)CC1 (stereo not given) | ? | nt | nt | nt | i | 16.4µM
COc1cc(NC(=O)c2ccccc2)c(OC)cc1Cl | i | i | i | i | i | ?
COC(=O)CN1C(=O)CSc2ccc(S(=O)(=O)Nc3ccc(C(C)=O)cc3)cc21 | i | nt | nt | nt | i | i
CCOc1ccc(CNC(=O)CSc2cc(=O)n(CC)c3ccccc23)cc1 | i | nt | nt | nt | i | ?
CCN1/C(=C\C=C2\C(=O)N(c3ccccc3)C(=S)N2C)Sc2ccccc21 | ? | i | i | i | i | 10µM
CC1(C)CC2(CC(c3ccccc3F)c3ccc(O)c(O)c3O2)NC(=S)N1 (stereo not given) | ? | i | i | i | i | 23µM
CCC(C)N(C(=O)CSc1nc(C)c(C)c(C)c1C#N)C1CCS(=O)(=O)C1 (stereo not given) | i | i | i | i | i | 20.6µM
CSCc1ccc(C(=O)OCC(=O)NC2CCCC2)o1 | i | nt | i | nt | nt | i
CSCc1ccc(C(=O)N2CCC(CCC(=O)N(C)Cc3ccccc3)CC2)o1 | ? | i | i | i | i | i
Cc1ccc([C@H]2C[C@@H](O)[C@H](n3cc(C4CC4)nn3)CN2Cc2cccs2)cc1 | ? | nt | i | nt | nt | ?
Cc1cccc(N2CCN(C(=O)[C@H](C)N3C(=O)C4CC=CCC4C3=O)CC2)c1C (stereo not given in full) | 23.1µM | i | i | i | i | 25.9µM
CC1CCN(Cc2c(C(=O)N/N=C/c3cccc(Cl)c3)nnn2-c2nonc2N)CC1 | ? | i | i | i | i | ?
CC(C)C(=O)Nc1ccc(C(=O)c2ccccc2)cc1 | 18.4µM | i | i | ? | i | 20.6µM
O=C(NCc1ccccc1Cl)[C@H]1CCCN1C(=O)[C@H]1CCCN1C(=O)c1ccc(Cl)cc1 | ? | nt | i | nt | nt | ?
CC(=O)N1CCCC(C)(C(=O)Nc2ccc3oc(C)nc3c2)C1 (stereo not given) | i | nt | i | nt | nt | i
CC(C)Oc1ccc(C(CC(=O)O)NC(=O)C(Sc2ccccc2)c2ccccc2)cc1 (stereo not given) | i | ? | i | i | i | i
Cc1ccc(C)c(Cn2c3ccccc3c3cnn(CC(=O)NCCCN4CCCCC4)c(=O)c32)c1 | ? | i | ? | i | i | 16µM
Cn1c(=O)n(-c2ccc3c(c2)OCO3)c2nc(-c3ccccc3)nc(C(N)=O)c21 | i | nt | nt | nt | i | ?
COc1ccc(NC(=S)N2CCN(C(=O)c3ccccc3)CC2)cc1 | i | i | i | i | i | i
COc1cccc(C(=O)NC2CCCc3c2cnn3-c2cc(C)cc(C)c2)c1 (stereo not given) | ? | i | -58 | i | i | ?
O=C(NC1CCCCCCC1)C1c2ccccc2C(=O)N1Cc1ccco1 (stereo not given) | i | i | i | i | i | i
COCCNC(=O)CSc1nc(-c2ccc(C)cc2)nc2c1c(=O)n(C)c(=O)n2C | i | nt | nt | nt | i | i
SMILES | TDP1 cell CPT | Giardia killer | IL1B secr inh | ELG1 DNA repair | TDP1 block | DT40 TDP1 no CPT
C[C@H]1CN([C@@H](C)CO)S(=O)(=O)c2ccc(C#CC3(O)CCCC3)cc2O[C@@H]1CN(C)C(=O)Cc1cccnc1 | i | nt | i | nt | nt | i
CC1(C)N=C(N)N=C(N)N1CCCCc1ccccc1 | 2.1µM | i | i | nt | nt | 0.52µM
O=C(N/N=C/C=C/c1ccccc1)NC1CCCCC1 | 18µM | i | i | i | i | 18µM
CN(C)Cc1cn(CC[C@@H]2CC[C@@H](NC(=O)Nc3ccccc3F)[C@@H](CO)O2)nn1 | i | nt | i | nt | nt | i
CCN(CC)CCCNC(=O)c1ccc(-c2nc(CN3CCc4ccccc43)c(C)o2)cc1 | nt | nt | nt | nt | i | nt
CC1(C)CC(=O)C2=C(C1)Oc1ncn(CCCO)c(=N)c1C2c1ccccc1 (stereo not given) | i | i | i | i | i | i
O=C(CN1C2=NCCN2c2ccccc21)c1ccc2c(c1)OCO2 | ? | i | -81 | i | i | ?
O=C(NCCc1ccccc1)Nc1cccc(Cl)c1 | 16µM | i | i | ? | i | ?
Cc1nc2ncnn2c(N2CCN(S(=O)(=O)c3ccc(Br)cc3)CC2)c1C | ? | i | i | i | i | 4.6µM
COc1ccc(-c2nc(-c3ccc4c(c3)OCO4)[nH]c2-c2ccc(OC)cc2)cc1 | ? | i | ? | 18µM | i | ?
COc1ccc(S(=O)(=O)N(C)CC(=O)Nc2cccc(C(C)=O)c2)cc1Cl | 13µM | i | i | ? | i | 13µM
Cc1ccc2c(CSc3nnc4ccccn34)cc(=O)oc2c1C | i | i | i | ? | i | i
CCc1nn(C(C)C(=O)N2CCN(c3ccc(OC)cc3)CC2)c(=O)c2cc3occc3n12 (stereo not given) | 4.61µM | i | i | i | i | 7.31µM
Oc1ccccc1OCCOc1ccccc1OCCOc1ccccc1O | ? | i | ? | ? | i | 21µM
COc1c(S(=O)(=O)N2CCN(C)CC2)ccc(Cl)c1Cl | i | i | i | i | nt | i
COc1cc2ncnc(Nc3ccc4c(c3)OCO4)c2cc1OC | i | i | ? | i | nt | i
CCCCN(CC)S(=O)(=O)c1ccc(C(=O)Nc2nnc(CSC)o2)cc1 | ? | i | i | ? | i | 15µM
CC1=C(C#N)C(=O)NC1(C)O (stereo not given) | i | nt | i | nt | nt | i
CCCc1ccc(S(=O)(=O)N2CCC(c3nnc(-c4cccc(C)c4)o3)CC2)cc1 | 5.2µM | nt | nt | nt | i | 4.6µM
Cc1ccc(NC(=O)[C@@H]2CCCN2S(=O)(=O)c2ccc(Cl)cc2)cc1 | 21µM | i | i | i | i | ?
Cc1ccc2[nH]c3c(c2c1)CCCC3C(N)=O (stereo not given) | i | i | i | i | i | i
COc1ccc(NC(=O)CN(C)CC(=O)Nc2sc3c(c2C(N)=O)CCC3)cc1 | 20.6µM | i | i | 20.6µM | i | ?
CN1CCN(c2nc(NCCOC34CC5CC(CC(C5)C3)C4)nc(OCC(F)(F)F)n2)CC1 | ? | i | -80 | i | i | ?
O=C1c2ccccc2N2C(=O)c3ccccc3C2N1O (stereo not given) | i | i | i | i | i | i
Cc1ccc(CN2CC(C(=O)N3CCN(c4ccccc4O)CC3)CC2=O)cc1 (stereo not given) | i | i | i | i | i[0.505 µM] | ?
c1ccc(CNc2nc(-c3ccccn3)nc3ccccc23)cc1 | 3.66µM | i | -71.4 | i | nt | 3.66µM
